These results are taken from article PMC7819943, “Rice protein-binding microarrays: a tool to detect cis-acting elements near promoter regions in rice”.

In all, about 39,000 sequences were measured (“fluorescence intensity (a.u.)”: median about 4,300, highest 2% from about 39,000 on). The entries come from a sample that favours the highest values as a whole.

The target in the test is T1, OsSMF1 (Oryza sativa, UniProt Q6ZLB0 1-436).
T1 sequence: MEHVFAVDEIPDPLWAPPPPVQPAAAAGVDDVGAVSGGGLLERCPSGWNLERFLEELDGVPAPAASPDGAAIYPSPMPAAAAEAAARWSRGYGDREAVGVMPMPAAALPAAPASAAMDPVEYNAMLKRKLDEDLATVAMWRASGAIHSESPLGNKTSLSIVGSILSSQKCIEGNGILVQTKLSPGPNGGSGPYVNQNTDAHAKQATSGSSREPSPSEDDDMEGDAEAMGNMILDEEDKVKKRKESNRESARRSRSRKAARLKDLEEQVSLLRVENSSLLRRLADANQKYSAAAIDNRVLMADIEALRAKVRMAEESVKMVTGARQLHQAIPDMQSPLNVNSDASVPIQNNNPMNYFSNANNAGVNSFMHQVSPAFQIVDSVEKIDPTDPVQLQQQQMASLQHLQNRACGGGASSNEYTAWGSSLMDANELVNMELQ
The test is described as follows: protein-binding microarray (RPBM); PBS, 2% BSA, 51.3 ng/ul salmon testes DNA, 50 uM zinc acetate, 200 nM TF, 25 C, 1 h; high values mean tight binding. The settings on record: protein: recombinant; tags: N-terminal polyhistidine and DsRed monomer fusion (pET32a); chain copies: 2; label: CyDye5-dUTP incorporated in the synthesized complementary strand; 3' TTTTT single-stranded linker to array surface; dsDNA, one strand shown. A digest of the protocol: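 Transcription factors, each fused N-terminally to a polyhistidine tag and DsRed, were expressed in E. coli BL21-CodonPlus and purified on Ni–NTA. A custom Agilent array was made double-stranded by primer extension with Cy5-dUTP and blocked with 2% BSA. It was incubated with 200 nM protein in PBS, 2% BSA, salmon testes DNA and 50 µM zinc acetate at 25 °C for 1 h, then washed. The binding signal is per-feature fluorescence intensity (arbitrary units) read on an Axon 4000B scanner.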
Regarding “ACCTTCAAATGCAATTTTACAATGGATTTACCTCAAGCTACGGAGTCACCTAGTGCAG”, the binding signal is 19200 fluorescence intensity (a.u.).

With “AGAAAAGGAGGAAAAGAATTTCCCTGGGATTTAAAATATTCGGAGTCACCTAGTGCAG”, the binding signal was 26300 fluorescence intensity (a.u.).

As to “TAAATGTTCGTGTGGCATGCCACATCAGCACCACGTAGGACGGAGTCACCTAGTGCAG”, the binding signal was 21400 fluorescence intensity (a.u.).

Take “CACGTGGGACGAAAACTAGGTCAACATCGCCACGTCAGCGCGGAGTCACCTAGTGCAG”: the binding signal was 45900 fluorescence intensity (a.u.).

As for “AATTACCACCCTAACTCAATTAGAAGCGGTTTTCAGCCTACGGAGTCACCTAGTGCAG”, the binding signal is 52400 fluorescence intensity (a.u.).

In the case of “GACTTGATTACCACGCGTATACTATATAGGACAAAATTGCCGGAGTCACCTAGTGCAG”, the binding signal is 3190 fluorescence intensity (a.u.).

For “CGAGGATTTGAGATCTGAGATGGCACGGACACTAGACAACCGGAGTCACCTAGTGCAG”, the binding signal was 3440 fluorescence intensity (a.u.).

Turning to “AGATCATTAGTTAGCACATATCATCCACATCATCCTATTTCGGAGTCACCTAGTGCAG”, the binding signal was 5980 fluorescence intensity (a.u.).

Regarding “GCATGGTGGCGGCGGGAAGGAGGAGTGGGGCGGCGGGTGCCGGAGTCACCTAGTGCAG”, the binding signal was 3770 fluorescence intensity (a.u.).

As for “CGAACATAAGTTAGTGACGCATGCCTCAAAATGAAAAGGACGGAGTCACCTAGTGCAG”, the binding signal is 41400 fluorescence intensity (a.u.).

Take “ATCATCTAGTTAAGACTGTTTGTATGCAACTATGCATGTACGGAGTCACCTAGTGCAG”: the binding signal was 31400 fluorescence intensity (a.u.).

As for “TCCCGTGCAGCCGTGGCAGCCGCGCGCTGCTCGAGTCCGGCGGAGTCACCTAGTGCAG”, the binding signal was 4470 fluorescence intensity (a.u.).

Turning to “ATTTCATAAAACTGCACATTCTGGGGTTCAAGTTGCAGAACGGAGTCACCTAGTGCAG”, the binding signal is 3170 fluorescence intensity (a.u.).

With “CCCAAGGAGGATGAGGTGGAGGTGGGAGTGCGCATTGAGGCGGAGTCACCTAGTGCAG”, the binding signal is 4880 fluorescence intensity (a.u.).

As for “AAAATTTATTCATCCATCGTCATAATTTTAATTATATGCACGGAGTCACCTAGTGCAG”, the binding signal was 4150 fluorescence intensity (a.u.).

Take “GCCGATTGCAATTTCGTCATCACTGCGGTTAGGATTACACCGGAGTCACCTAGTGCAG”: the binding signal is 4340 fluorescence intensity (a.u.).

Consider “TAAACATATATGCATGGATGATGTCATGGAAACATGGATTCGGAGTCACCTAGTGCAG”, for which the binding signal was 4690 fluorescence intensity (a.u.).

On to “ATCTTCTTCTTCATCGCTGTGCAGCTACACACTCTCACTGCGGAGTCACCTAGTGCAG”, for which the binding signal was 3180 fluorescence intensity (a.u.).

For the sequence “CTGCACATAATAACGTGGATGAATCTTAAACGTCCATTTACGGAGTCACCTAGTGCAG”, the binding signal was 47100 fluorescence intensity (a.u.).

For “GATGTTACGCGTGTAATGGTGTGTGCGTGTATATACTTTGCGGAGTCACCTAGTGCAG”, the binding signal was 7330 fluorescence intensity (a.u.).

Take “CCTGAAGTTCTAGATGTTGATTTTGTCATGATGATCTAATCGGAGTCACCTAGTGCAG”: the binding signal is 4580 fluorescence intensity (a.u.).

Take “CATTCCCCTCTCCCCAATTTACCATACACACATGGATGTACGGAGTCACCTAGTGCAG”: the binding signal was 3640 fluorescence intensity (a.u.).

Take “TCCCAAACCCCGCGCCGCCTCTTACCGCTTCGCGTCAGCTCGGAGTCACCTAGTGCAG”: the binding signal is 63900 fluorescence intensity (a.u.).

In the case of “AGTTTGCTGCCCACTTCAGTAGGTTACAATACAATTATACCGGAGTCACCTAGTGCAG”, the binding signal is 65300 fluorescence intensity (a.u.).

As to “ATACAAGACAAATCGATTAACATAAGATCGATATATCGCTCGGAGTCACCTAGTGCAG”, the binding signal is 24700 fluorescence intensity (a.u.).

As for “ACCAGCCACGTAGGCGCCACGTCAGCTAAAACCGCCTTCACGGAGTCACCTAGTGCAG”, the binding signal was 19900 fluorescence intensity (a.u.).

For “AATCGGTGTCGTTTTGCACGGCGTGTGCCACGTCAGCGTTCGGAGTCACCTAGTGCAG”, the binding signal was 52000 fluorescence intensity (a.u.).

On to “GACCTCGCGAACAGCCCACACGTACGTTACTGACGCCATACGGAGTCACCTAGTGCAG”, for which the binding signal was 4360 fluorescence intensity (a.u.).

As for “CCGGCCCAACACCACTAACACGTTCAGCCCCAATCCCCAACGGAGTCACCTAGTGCAG”, the binding signal is 42400 fluorescence intensity (a.u.).

For “CGTGCTCACGAAACCCGATCGATCGGTGATCTGCACCGTCCGGAGTCACCTAGTGCAG”, the binding signal is 45200 fluorescence intensity (a.u.).

For “GCTACATTTTCGTCGACGTACGTCAGTGACACATGAACTACGGAGTCACCTAGTGCAG”, the binding signal is 4800 fluorescence intensity (a.u.).

“ACCGAGTCCACGGAGCAGTGAGAGAGCCAGGCAGCCAGTGCGGAGTCACCTAGTGCAG”: the binding signal was 3960 fluorescence intensity (a.u.).

As to “ACCTGCCCAACCCCAACCCCAACCCTCTCCTCTCCGCCCACGGAGTCACCTAGTGCAG”, the binding signal is 3710 fluorescence intensity (a.u.).

With “AGTACATAATTACGCACATGTGACACACACCACACATACTCGGAGTCACCTAGTGCAG”, the binding signal was 3140 fluorescence intensity (a.u.).

Turning to “GACCCAAATGTCATAGAGACACGACGGTTCACATGTCATACGGAGTCACCTAGTGCAG”, the binding signal was 3900 fluorescence intensity (a.u.).

As for “ATGAACTCATGCAACATTACTGGCTGATGCATCAACTTTACGGAGTCACCTAGTGCAG”, the binding signal is 3270 fluorescence intensity (a.u.).

For “GATAACCGTAACTAACCGGCTTGGTCAGCAAGCCAAAGTGCGGAGTCACCTAGTGCAG”, the binding signal is 6310 fluorescence intensity (a.u.).

As to “AAACGCCAACGCCATACTCCACCTGACCTCACACTCGCACCGGAGTCACCTAGTGCAG”, the binding signal is 3290 fluorescence intensity (a.u.).

“CTCGAGAGTTATTTATTATTTATATTTCCAAAGGTTTGACCGGAGTCACCTAGTGCAG”: the binding signal is 25900 fluorescence intensity (a.u.).

Regarding “AAAGTCATGTCATCACGTATATATCACGTATACATATATACGGAGTCACCTAGTGCAG”, the binding signal was 4080 fluorescence intensity (a.u.).

On to “TAAGGCAAAAGCCAAAATTCAAATATAGTTAAAATTAAAGCGGAGTCACCTAGTGCAG”, for which the binding signal is 7150 fluorescence intensity (a.u.).

As for “TGTTTGTAAAGTAGAGCGTGCATGTGTGCGTTCTTAAGGTCGGAGTCACCTAGTGCAG”, the binding signal was 3590 fluorescence intensity (a.u.).

Consider “TTTATGGATAGAAGATGCACCGGCCAGGTCATGAAGATCACGGAGTCACCTAGTGCAG”, for which the binding signal is 4050 fluorescence intensity (a.u.).

“AATTTACAAGGTAAAATTTTATACCACCTTATATACTTTGCGGAGTCACCTAGTGCAG”: the binding signal is 4160 fluorescence intensity (a.u.).

Take “AGGAGGGTGGAGCTGTGCCAAACAGACCCTAAGTGTTTTCCGGAGTCACCTAGTGCAG”: the binding signal was 62100 fluorescence intensity (a.u.).

In the case of “TGGTGATATCAATAGGATTGGAAGAGATTTGTCAGCCTATCGGAGTCACCTAGTGCAG”, the binding signal is 3450 fluorescence intensity (a.u.).
